Measured values: the supplement of paper PMC3334620
Over roughly 33,000 sequences, “E-score (-0.5 to 0.5)” has its median near -0.021; the highest 2% begin near 0.32. For the sample, the highest values were picked, then their nearest neighbours and some sequences at random.

Target: T1, Zap1 (UniProt P47043)
T1 sequence: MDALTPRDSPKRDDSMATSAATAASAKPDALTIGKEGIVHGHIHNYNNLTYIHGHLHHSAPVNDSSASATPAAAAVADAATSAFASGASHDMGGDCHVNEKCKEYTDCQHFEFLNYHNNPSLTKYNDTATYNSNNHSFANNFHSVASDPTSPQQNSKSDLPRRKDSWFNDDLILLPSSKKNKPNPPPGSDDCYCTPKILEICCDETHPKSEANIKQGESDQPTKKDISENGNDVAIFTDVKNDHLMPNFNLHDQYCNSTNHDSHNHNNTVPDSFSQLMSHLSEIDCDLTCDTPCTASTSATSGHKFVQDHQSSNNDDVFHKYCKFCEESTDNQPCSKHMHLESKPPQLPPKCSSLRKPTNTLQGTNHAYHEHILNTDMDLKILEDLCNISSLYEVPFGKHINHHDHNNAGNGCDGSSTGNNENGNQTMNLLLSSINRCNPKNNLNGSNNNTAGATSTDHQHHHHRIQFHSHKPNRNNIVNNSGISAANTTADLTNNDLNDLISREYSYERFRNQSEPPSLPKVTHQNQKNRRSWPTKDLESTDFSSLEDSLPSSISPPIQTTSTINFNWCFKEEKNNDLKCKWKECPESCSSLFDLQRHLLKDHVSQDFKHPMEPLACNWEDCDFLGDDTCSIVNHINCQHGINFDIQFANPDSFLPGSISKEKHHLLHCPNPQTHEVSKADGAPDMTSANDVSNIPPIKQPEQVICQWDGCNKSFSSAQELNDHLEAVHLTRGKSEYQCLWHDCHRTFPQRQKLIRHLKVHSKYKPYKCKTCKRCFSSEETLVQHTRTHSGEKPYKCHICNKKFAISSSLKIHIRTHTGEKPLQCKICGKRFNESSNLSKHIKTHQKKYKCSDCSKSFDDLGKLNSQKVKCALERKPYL
Assay: PBM E-score (8-mer binding enrichment) (E-score (-0.5 to 0.5)); higher = stronger / more preferred TF binding
Details: protein concentration: 200 nM; construct: GST-full length
Protocol: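 Universal 'all 10-mer' protein binding microarrays (Agilent AMADID 015681) probed with GST-tagged S. cerevisiae TFs (full-length or DBD) made by in vitro transcription/translation (PURExpress), about 100-200 nM. Bound TF was detected with fluorescent anti-GST. Each ungapped 8-mer (which stands for itself and its reverse complement) is scored by the PBM enrichment score (E-score), a modified Wilcoxon-Mann-Whitney statistic from -0.5 to +0.5, computed with the Universal PBM Analysis Suite. Scale: above 0.35 generally sequence-specific binding.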

| Sequence | PBM E-score |
| --- | --- |
| AGTGACAC | -0.119 |
| AACCATAA | 0.41 |
| GTGACCCA | 0.389 |
| ACAGGTCG | 0.0832 |
| ACATTCAG | -0.0921 |
| ATTAACGG | 0.0866 |
| AGACTGGG | -0.141 |
| GTAAATCA | 0.207 |
| GAGGTTCC | 0.223 |
| GAAACATC | -0.0445 |
| AACCTTGC | 0.305 |
| CTAGACTC | -0.231 |
| CATCCAGC | -0.108 |
| CGGTTACG | 0.401 |
| AGACCTCA | 0.0826 |
| AAATGGGA | -0.0864 |
| AGTAACTC | -0.0584 |
| TAACCCAA | 0.424 |
| GACTTGCA | -0.0829 |
| ACCTTGAA | 0.337 |
| CACCCACA | 0.168 |
| GAAATAAC | 0.221 |
| ATGGGGTA | 0.326 |
| CCATCCAG | -0.155 |
| ATGGTAAA | 0.0888 |

| Sequence | PBM E-score |
| --- | --- |
| CCCCAGTA | -0.0431 |
| ATCCTTAG | -0.192 |
| ACCGTAAG | 0.101 |
| GAATAACA | 0.181 |
| ACGGTAAG | 0.016 |
| ACCGTTAA | 0.256 |
| ACTCTCGG | 0.0208 |
| CCGTTACA | 0.061 |
| GGTGGTTA | 0.433 |
| CTAGGGAC | -0.0705 |
| CGGTTGTC | 0.279 |
| GGTTGCGA | 0.335 |
| AGGTGACC | 0.393 |
| ATCCTCCG | -0.238 |
| CATCGACC | -0.0318 |
| CTGATGGA | -0.254 |
| GAAACATA | 0.318 |
| ACCCCTCG | 0.347 |
| ATCCAACA | 0.0629 |
| GACCCCTA | 0.276 |
| CACGCTAG | -0.21 |
| TCAACCAA | 0.118 |
| GTTTAGCA | -0.0642 |
| GCTGGTTA | 0.329 |
| GCCTAACC | 0.125 |

| Sequence | PBM E-score |
| --- | --- |
| AACCATAC | 0.159 |
| CGGTATAA | 0.0772 |
| AACCACTC | 0.289 |
| ATACCGCA | 0.0517 |
| ACCTTTCC | 0.107 |
| CACCACAA | 0.147 |
| CTCTTGCA | -0.161 |
| AGGTCAGG | 0.141 |
| TGGTTACA | 0.395 |
| AGTCAGGC | -0.101 |
| GTATGATA | 0.14 |
| AGGGTGGC | 0.293 |
| GACCTTCA | 0.0992 |
| ATTGAATG | 0.113 |
| CGGGGGTC | -0.0576 |
| GCATAAGC | -0.0977 |
| AACCGCAG | 0.126 |
| CCCCTACA | -0.0402 |
| CCTTAAGG | 0.411 |
| AACCCAAG | 0.346 |
| AGGGTTAG | 0.431 |
| CGGGTCAA | 0.163 |
| GAGTTATA | 0.142 |
| CTTTTAAC | 0.0885 |
| ACAACCTC | 0.31 |

| Sequence | PBM E-score |
| --- | --- |
| ACCTTTTA | 0.411 |
| CAAAACTG | 0.0208 |
| AGGTTGCG | 0.333 |
| AGGGAGAG | -0.0798 |
| GAGCGTAC | -0.162 |
| CAGGGGTC | 0.321 |
| GCTGCTTA | 0.0693 |
| AGAGCTAC | -0.184 |
| ATCTTTAA | 0.206 |
| AGCAACCC | 0.239 |
| GACCAAGA | 0.0225 |
| GCCCTTGA | 0.00462 |
| AATGAAGT | 0.0905 |
| AGAAACCG | 0.0611 |
| ACCTCGTC | 0.0929 |
| ACAAGTCC | -0.0469 |
| AAACCTCA | 0.232 |
| AGGTAACT | 0.237 |
| AACCCGCA | 0.314 |
| AGGGGGTG | -0.204 |
| GCAAGGTA | 0.265 |
| AAAGTGGA | -0.0378 |
| ATTTTGAC | 0.203 |
| AGGTAACA | 0.344 |
| ACAGAAAG | 0.11 |

| Sequence | PBM E-score |
| --- | --- |
| ACCAAGGG | 0.178 |
| ACGACCCA | 0.2 |
| CGGGTCGC | 0.0356 |
| ACTACCCC | 0.215 |
| GCGTACCC | 0.106 |
| ACCCCCTG | -0.07 |
| AAACCCAT | 0.253 |
| CCTTAACA | 0.116 |
| AACCTACT | 0.135 |
| ACCTTTTG | 0.364 |
| CATAAACG | 0.0839 |
| GGAGGTTA | 0.36 |
| CCAGGGGG | -0.095 |
| CGTAACTA | 0.0577 |
| AAGATGCA | 0.0988 |
| GCCCCTTA | -0.0926 |
| CACCTGTA | -0.0421 |
| CCCCCTAG | -0.343 |
| CATGCCAC | -0.227 |
| CCCCTCGA | 0.169 |
| AGGTAGTA | 0.337 |
| GGAGACGA | -0.032 |
| AGGGTTGG | 0.333 |
| GGGTGACA | 0.252 |
| ACGCGATC | -0.143 |

| Sequence | PBM E-score |
| --- | --- |
| GGTCAAGA | 0.242 |
| TAGGGTGA | 0.299 |
| ACCCGGTA | 0.329 |
| ACCCTTTG | 0.345 |
| CGTTGCGA | -0.126 |
| AAGACTTA | -0.0811 |
| CCACATCG | 0.0835 |
| CCAACTAC | 0.0442 |
| AACGCATT | 0.0284 |
| GTAAAGGA | -0.0539 |
| ATGTGAAG | -0.00714 |
| AAAGGGGG | -0.385 |
| AGCAAGCA | -0.167 |
| GAGGGTCA | 0.397 |
| ACTACCCT | 0.445 |
| CGCAACCA | 0.283 |
| ACGGTACT | 0.0886 |
| GGGTCATA | 0.432 |
| TTTGAAAA | 0.273 |
| CCGTAACG | 0.0821 |
| GTCTGGTA | 0.146 |
| ACCTTGGC | 0.106 |
| GGCTAGCC | -0.248 |
| ACGGTCAA | 0.177 |
| GGTAGCAA | 0.0702 |

| Sequence | PBM E-score |
| --- | --- |
| ATAACCAC | 0.46 |
| AACCACAG | 0.233 |
| ACACCCTC | 0.312 |
| GGAACAAA | 0.111 |
| GCGCTATA | -0.105 |
| ACCTCGTA | 0.189 |
| ACGGTTGC | 0.117 |
| AACTAAGG | 0.017 |
| ATGACCCC | 0.385 |
| ATCTAGGC | -0.197 |
| CGGTTGCA | -0.0132 |
| CCCCTCCC | 0.0739 |
| AAACTTAG | 0.0118 |
| CCGAGACC | 0.197 |
| GCCCACAC | -0.102 |
| GGAATCCA | -0.115 |
| AGAGACCA | 0.121 |
| AGGTATAT | 0.115 |
| AACCCTGC | 0.385 |
| TACCCGCA | 0.364 |
| ACCCCCAC | -0.286 |
| GCAACTGC | -0.207 |
